Assay results reported in PubChem BioAssay (NCATS).
Where “and” joins values, the source holds several entries; their conditions need not be identical. Identical values can stand only once. Results filed as inconclusive are left out. A number with no mark means an inactive call. Calls of active or inactive are those of the source. Unless noted, calls follow the shape of the dose curve; as a rule, active = well fitted curve in the direction sought with a large enough effect in the repeat runs; inconclusive = weak or mixed curves; inactive = no such curve, though single readings can be large; an effect the other way counts as inactive or inconclusive.

Molecular target: Cytochrome P450 2C9 (Homo sapiens) (UniProt P11712)
Sequence (P11712 whole entry, looked up): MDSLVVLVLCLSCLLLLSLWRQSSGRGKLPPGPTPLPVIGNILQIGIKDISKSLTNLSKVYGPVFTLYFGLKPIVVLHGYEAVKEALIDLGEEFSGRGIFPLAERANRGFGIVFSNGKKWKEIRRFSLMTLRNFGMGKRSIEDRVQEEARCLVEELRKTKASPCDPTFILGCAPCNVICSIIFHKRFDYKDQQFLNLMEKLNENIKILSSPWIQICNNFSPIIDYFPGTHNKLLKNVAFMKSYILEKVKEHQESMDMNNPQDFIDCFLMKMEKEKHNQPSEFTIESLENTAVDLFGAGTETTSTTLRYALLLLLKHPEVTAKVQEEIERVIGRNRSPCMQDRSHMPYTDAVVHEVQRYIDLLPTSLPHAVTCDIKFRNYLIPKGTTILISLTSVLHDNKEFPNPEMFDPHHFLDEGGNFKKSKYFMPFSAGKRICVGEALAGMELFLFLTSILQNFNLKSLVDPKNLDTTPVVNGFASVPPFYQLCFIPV
Assay: Cytochrome P450 family 2 subfamily C member 9 (CYP2C9) small molecule antagonists: luciferase biochemical (cell-free) qHTS assay (AID 1645842); also: nearly all actives have a fitted effect of over 55% in size
Conditions: P450-Glo CYP2C9 enzyme assay, luciferin luminescence; series mostly up to 57.4 µM; activity change, negative = inhibition: at the top concentration
Outline: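 P450-Glo CYP2C9 system: proluciferin substrate with enzyme in mix containing 0.4% BSA, 10 min at room temperature, then NADPH regeneration solution added and incubated 1 h at 37C. Detection reagent stopped reaction; luminescence read after 20 min as RLU.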
% is scaled to controls: 0 for no effect and ±100 for the full control effect; potency is read from the fitted curve at half-maximal effect.

| SMILES | activity change, negative = inhibition | Potency |
| --- | --- | --- |
| CC(=O)NO | 16.2% |  |
| CCOCCn1c(N2CCCN(C)CC2)nc2ccccc21 | 0.768% |  |
| NS(=O)(=O)c1cc2c(cc1Cl)NC(CC1CCCC1)NS2(=O)=O (configuration not stated) | 4.59% |  |
| COc1ccccc1N1CCN(CCCCNC(=O)c2ccc(-c3ccc(C(C)=O)cc3)cc2)CC1 | 1.64% |  |
| Cc1ccc(-c2ncc(Cl)cc2-c2ccc(S(C)(=O)=O)cc2)cn1 | -24.7% |  |
| Cc1cc(C)cc(OCC2CNC(=O)O2)c1 (configuration not stated) | 5.27% |  |
| CC(=O)OCC(=O)[C@H]1CC[C@H]2[C@@H]3CCC4=CC(=O)CC[C@]4(C)[C@H]3CC[C@]12C |  | 4.9 µM (active) |
| CN1CCc2cccc3c2[C@H]1Cc1ccc(O)c(O)c1-3 | -25.9% |  |
| C[N+]12CCC(CC1)C(OC(=O)C(O)(c1ccccc1)c1ccccc1)C2 (configuration not stated) | 1.23% |  |
| CCCCCCCCCCCCSCCOCCO |  | 12.3 µM (active) |
| c1ccc(CC2=NCCN2)cc1 | 2.05% |  |
| CC(C)(C)NC[C@H](O)COc1cccc2c1CCCC2=O | 6.82% |  |
| Nc1ccc(S(=O)(=O)Nc2cnc3ccccc3n2)cc1 |  | 15.5 µM (active) |
| CN1CCN(CCC(=O)N2c3ccccc3Sc3ccc(C(F)(F)F)cc32)CC1 | 13.8% |  |
| CCCCC(CC)COC(=O)c1ccc(N(C)C)cc1 (configuration not stated) |  | 13.8 µM (active) and 13.5 µM (active) |
| O=C(O)C(Cc1cc(I)c(O)c(I)c1)c1ccccc1 (configuration not stated) |  | 15.1 µM (active) and 11 µM (active) |
| CN(C)CCOC(=O)C(c1ccccc1)C1(O)CCCC1 (configuration not stated) | 12% |  |
| N=C(N)N1CCc2ccccc2C1 | 12.1% [at 4.83 µM] |  |

| SMILES | activity change, negative = inhibition | Potency |
| --- | --- | --- |
| O=C1C(O)=C(O)C(=O)C(O)=C1O | 1.53% |  |
| CCCCCCCC/C=C\CCCCCCCCN |  | 19.5 µM (active) |
| Cc1cccc(C)c1NC(=O)CN1CCCCCC1 | 7.34% |  |
| NC(=S)N/N=C/c1cccnc1 | 8.52% |  |
| CC(=O)O[C@H]1C[C@@H]2CC[C@@H]3[C@H](CC[C@@]4(C)[C@H]3C[C@H]([N+]3(C)CCCCC3)[C@@H]4OC(C)=O)[C@@]2(C)C[C@@H]1N1CCCCC1 | 9.75% |  |
| O=C(O)c1ccc(S(=O)(=O)N(Cl)Cl)cc1 | 1.59% |  |
| CCNC(=O)NCc1cccc(Cl)c1 | 5.05% |  |
| NCCNC(=O)c1ccc(Cl)cn1 | 2.53% |  |
| CC(=O)Nc1ncc([N+](=O)[O-])s1 | -11.2% |  |
| COc1ccc2c(c1)c1c3n2CCN(C)C3=NCC1 | 11.3% |  |
| CCCCCCCCCCCCCCC[C@H](O)[C@@H](N)CO | 16.4% |  |
| CC(C)(C)NC[C@H](O)COc1nsnc1N1CCOCC1 | -1.48% |  |
| Cc1cccc(C)c1NC(=O)CN1CCCC1 | 6.6% |  |
| CC1CCc2c(N3CCC(O)CC3)c(F)cc3c(=O)c(C(=O)O)cn1c23 (configuration not stated) | -8.1% |  |
| Nc1nc(N)c(-c2ccccc2)s1 | 3.12% |  |
| CCN(CC)CCNC(=O)COc1ccc(OC)cc1 | 6.58% |  |
| Oc1ccccc1C=NCc1ccccc1 | 4.31% |  |
| Cc1cc2c(OCC(CNC(C)(C)C)OC(=O)c3ccccc3)cccc2[nH]1 (configuration not stated) |  | 3.47 µM (active) |

System: not listed separately
Assay: Primary qHTS for inhibitors of nuclear receptor binding SET domain protein 2 (NSD2) in an isogenic RCH-ACV NSD2 p.E1099K mutant (9B) (AID 1645876; active = well fitted curve in the direction sought with a large enough effect; an effect the other way counts as inactive or inconclusive; also: nearly all actives have a fitted effect of over 70% in size)
Conditions: RCH-ACV (leukaemia line) NSD2 E1099K (9B) viability, CellTiter-Glo, 72 h; series mostly up to 44.9 µM; activity change, negative = viability loss: at the top concentration

| SMILES | activity change, negative = viability loss | Potency | outcome |
| --- | --- | --- | --- |
| CC(=O)NO | -2.04% |  |  |
| CCOCCn1c(N2CCCN(C)CC2)nc2ccccc21 | -3.92% |  |  |
| NS(=O)(=O)c1cc2c(cc1Cl)NC(CC1CCCC1)NS2(=O)=O (configuration not stated) | 3.78% |  |  |
| COc1ccccc1N1CCN(CCCCNC(=O)c2ccc(-c3ccc(C(C)=O)cc3)cc2)CC1 | -26% |  |  |
| Cc1ccc(-c2ncc(Cl)cc2-c2ccc(S(C)(=O)=O)cc2)cn1 |  | inactive |  |
| Cc1cc(C)cc(OCC2CNC(=O)O2)c1 (configuration not stated) | 3.57% |  |  |
| CC(=O)OCC(=O)[C@H]1CC[C@H]2[C@@H]3CCC4=CC(=O)CC[C@]4(C)[C@H]3CC[C@]12C | -0.64% |  |  |
| CN1CCc2cccc3c2[C@H]1Cc1ccc(O)c(O)c1-3 |  | 6.68 µM (active) |  |
| C[N+]12CCC(CC1)C(OC(=O)C(O)(c1ccccc1)c1ccccc1)C2 (configuration not stated) | 2.23% |  |  |
| CCCCCCCCCCCCSCCOCCO | 8.65% |  |  |
| c1ccc(CC2=NCCN2)cc1 |  | 8.41 µM (active) |  |
| CC(C)(C)NC[C@H](O)COc1cccc2c1CCCC2=O | 0.66% |  |  |
| Nc1ccc(S(=O)(=O)Nc2cnc3ccccc3n2)cc1 | -5% |  |  |
| CN1CCN(CCC(=O)N2c3ccccc3Sc3ccc(C(F)(F)F)cc32)CC1 |  | 15 µM (active) |  |
| CCCCC(CC)COC(=O)c1ccc(N(C)C)cc1 (configuration not stated) | -4.72% |  |  |
| O=C(O)C(Cc1cc(I)c(O)c(I)c1)c1ccccc1 (configuration not stated) | -28.5% |  |  |
| CN(C)CCOC(=O)C(c1ccccc1)C1(O)CCCC1 (configuration not stated) | -7.71% |  |  |
| N=C(N)N1CCc2ccccc2C1 | -4.68% [at 4.96 µM] |  |  |

| SMILES | activity change, negative = viability loss | Potency | outcome |
| --- | --- | --- | --- |
| O=C1C(O)=C(O)C(=O)C(O)=C1O |  |  | inactive |
| CCCCCCCC/C=C\CCCCCCCCN | -19.5% |  |  |
| Cc1cccc(C)c1NC(=O)CN1CCCCCC1 | 6.83% |  |  |
| NC(=S)N/N=C/c1cccnc1 | -20.1% |  |  |
| CC(=O)O[C@H]1C[C@@H]2CC[C@@H]3[C@H](CC[C@@]4(C)[C@H]3C[C@H]([N+]3(C)CCCCC3)[C@@H]4OC(C)=O)[C@@]2(C)C[C@@H]1N1CCCCC1 | -8.49% |  |  |
| O=C(O)c1ccc(S(=O)(=O)N(Cl)Cl)cc1 | 5.02% |  |  |
| CCNC(=O)NCc1cccc(Cl)c1 | -10.8% |  |  |
| NCCNC(=O)c1ccc(Cl)cn1 | 9.8% |  |  |
| CC(=O)Nc1ncc([N+](=O)[O-])s1 |  |  | inactive |
| COc1ccc2c(c1)c1c3n2CCN(C)C3=NCC1 | 1.18% |  |  |
| CCCCCCCCCCCCCCC[C@H](O)[C@@H](N)CO |  | 4.73 µM (active) |  |
| CC(C)(C)NC[C@H](O)COc1nsnc1N1CCOCC1 | 5.19% |  |  |
| Cc1cccc(C)c1NC(=O)CN1CCCC1 | 2.42% |  |  |
| CC1CCc2c(N3CCC(O)CC3)c(F)cc3c(=O)c(C(=O)O)cn1c23 (configuration not stated) | -17.9% |  |  |
| Nc1nc(N)c(-c2ccccc2)s1 | 8.57% |  |  |
| CCN(CC)CCNC(=O)COc1ccc(OC)cc1 | 6.65% |  |  |
| Oc1ccccc1C=NCc1ccccc1 | 7.96% |  |  |
| Cc1cc2c(OCC(CNC(C)(C)C)OC(=O)c3ccccc3)cccc2[nH]1 (configuration not stated) | -20% |  |  |
